Reference: PubChem BioAssay (NCATS)
Inconclusive results are not listed. Where a call stands in place of a potency, no number is given. The source made the active and inactive calls. Calls follow the shape of the dose curve; as a rule, active = well fitted inhibition curve with a large enough effect; inconclusive = small, poorly fitted or top-dose-only effect; inactive = no such curve, though single readings can be large or run the other way.

Test: qHTS assay for measurement of the activity of small molecule inhibitors on Zika virus induced Caspase-3 activity in human iPSC derived neural progenitor cells (hNPCs) (AID 1224857); also: nearly all actives have a fitted effect of over 65% in size
Settings: hNPCs ZIKV-induced caspase-3/7, Caspase-Glo luminescence, 6 h; series mostly up to 45.7 µM
From the text: National Center for Advancing Translational Sciences [NCATS]
Johns Hopkins University School of Medicine
Increase in the Caspase-3 activity indicates an activation of apoptosis cell death pathway caused by Zika virus infection in certain types of neuronal cells including human neural progenitor cells (hNPCs), astrocytes, and astrocytoma cell line (SNB-19). This cell-based caspase-3 activity assay measures the increased caspase-3 activity in the human iPSC derived neural progenitor cells (hNPCs) after a 6-hour Zika virus infection with a luminescence readout. A decrease in the luminescence signal in this assay by small molecule treatment indicates an inhibitory effect of that small molecule on the Zika virus induced caspase-3 activity that may correlate with its effect on reduction of Zika virus caused cell death.
The medium for hNPCs consists of DMEM/F12, N2 supplement (ThermoFisher, Cat.# 17502048), NEAA (ThermoFisher, Cat. # 11140050), 2 ug/ml heparin, 2 uM cyclopamine, and B27 (ThermoFisher, Cat. # 17504044). A Caspase-Glo 3/7 assay kit (catalog number G8092; Promega, Madison, WI) was used to detect caspase-3 activity induced by Zika virus infection in human cells. The reagent mixture was reconstituted as described in the protocol from the manufacturer. Polystyrene tissue culture treated and PDL coated white plates were obtained from Greiner Bio-One (Monroe, NC). Cells were seeded in 384- or 1536-well assay plates and cultured at 37 C with 5% CO2 for 16 to 20 hours. The typical cell seeding density in the 1536-well plate assay is 350 cells/well in 3 ul medium for hNPCs in tissue culture treated plates. Compounds were added to cells and incubated for one hour before addition of ZIKV solution to cells (2 FFU/cell). After incubation at 37 C with 5% CO2 for 6 hours, the reagent mixture of Caspase-Glo 3/7 assay kit was added to each well, followed by incubation at room temperature for 30 minutes. The luminescence intensity of the assay plates was measured using a ViewLux plate reader (PerkinElmer). Data were normalized by using the cell-containing wells without ZIKV as a negative control (0% induction of caspase 3/7 activity) and wells containing ZIKV infected cells (Caspase-3 activity induced) as a positive control (100% induction of caspase 3 activity). The percentage inhibitions of the increased Caspase-3 activity by small molecule inhibitors were then calculated.
Potency is read from the fitted curve at half-maximal effect.

Structure (SMILES)	Potency
CC(C)(C)c1cnc(CSc2cnc(NC(=O)C3CCNCC3)s2)o1	inactive
COc1ccc(OC)c(-c2nnc3ccc(-c4ccc(OC)c(O[C@@H]5CCOC5)c4)nn23)c1	inactive
COc1cc2c(Oc3ccc(NC(=O)C4(C(=O)Nc5ccc(F)cc5)CC4)cc3F)ccnc2cc1OCCCN1CCOCC1	inactive
COc1cc2ncnc(Nc3ccc(F)c(Cl)c3)c2cc1NC(=O)C=CCN1CCCCC1	inactive
CCN1CCN(Cc2ccc(-c3cc4c(N[C@H](C)c5ccccc5)ncnc4[nH]3)cc2)CC1	inactive
Cc1[nH]c2ccccc2c1CCNCc1ccc(C=CC(=O)NO)cc1	inactive
C=CC(=O)Nc1cccc(Oc2nc(Nc3ccc(N4CCN(C)CC4)cc3OC)ncc2Cl)c1	inactive
CC(=O)SC[C@@H](C)C(=O)N1CCC[C@H]1C(=O)N[C@@H](Cc1ccccc1)C(=O)O	inactive
CCCCc1nc2cc(C=CC(=O)NO)ccc2n1CCN(CC)CC	inactive
Cc1ccc(NC(=O)C2(c3ccc4c(c3)OC(F)(F)O4)CC2)nc1-c1cccc(C(=O)O)c1	inactive
C[C@]12CC[C@H](O)CC1=CCC1C2CC[C@]2(C)C(n3cnc4ccccc43)=CCC12 (stereo not given in full)	inactive
O=C(C=Cc1c(C(=O)O)[nH]c2cc(Cl)cc(Cl)c12)Nc1ccccc1	inactive
CC(=O)Nc1nc(C)c(-c2ccc(Cl)c(S(=O)(=O)NCCO)c2)s1	inactive
Cn1c(=O)n(-c2ccc(C(C)(C)C#N)cc2)c2c3cc(-c4cnc5ccccc5c4)ccc3ncc21	inactive
COc1cccc2c(NCc3ccccc3)nc(-n3c(N)nc4ccccc43)nc12	inactive
O=C(O)C1(Cc2cccc(Nc3nccs3)n2)CCC(Oc2cccc(Cl)c2F)CC1 (stereo not given)	inactive
Cc1cc(Nc2cc(N3CCN(C)CC3)nc(Sc3ccc(NC(=O)C4CC4)cc3)n2)n[nH]1	inactive
O=C(Nc1cn[nH]c1-c1nc2ccc(CN3CCOCC3)cc2[nH]1)NC1CC1	inactive
O=c1[nH]nc(Sc2ncc([N+](=O)[O-])s2)n1-c1ccc2c(c1)OCCO2	23.5 µM (active)
CS(=O)(=O)c1ccc(-c2cnc(N)c(C(=O)Nc3ccccc3)n2)cc1	inactive

Structure (SMILES)	Potency
CCn1cc(-c2ccnc3[nH]c(-c4cccc(CN(C)C)c4)cc23)c(-c2ccc(NC(=O)N(C)C)cc2)n1	inactive
O=C(O)CCCc1c[nH]c2ccccc12	inactive
COC(=O)Nc1nc2ccc(C(=O)c3ccc(F)cc3)cc2[nH]1	inactive
CC(C)c1noc(N2CCC(COc3ccc(-c4ccc(S(C)(=O)=O)cc4)nc3)CC2)n1	inactive
CCS(=O)(=O)c1cccc(-c2cc(C(=O)NC3CCN(C)CC3)c(C)c3[nH]c4ncc(C)cc4c23)c1	inactive
Nc1ccc(C(=O)c2cc3c(ccc4ccccc43)[nH]2)cc1	inactive
CCN1CCN(CC(=O)Nc2ccc(-c3cccc4c(=O)cc(N5CCOCC5)oc34)c3sc4ccccc4c23)CC1	inactive
Nc1nccc(Oc2ccc(NC(=O)c3c[nH]cc(-c4ccc(F)cc4)c3=O)cc2F)c1Cl	inactive
Cn1cc(-c2ccncc2)c(-c2ccc(OCc3ccc4ccccc4n3)cc2)n1	inactive
Nc1cc(C(F)(F)F)c(-c2cc(N3CCOCC3)nc(N3CCOCC3)n2)cn1	inactive
COc1ccc(-n2nc(C(N)=O)c3c2C(=O)N(c2ccc(N4CCCCC4=O)cc2)CC3)cc1	inactive
COC(=O)C[C@](O)(CCCC(C)(C)O)C(=O)O[C@@H]1C(OC)=C[C@]23CCCN2CCc2cc4c(cc2[C@H]13)OCO4	inactive
CCOc1cc2ncc(C#N)c(Nc3ccc(F)c(Cl)c3)c2cc1NC(=O)C=CCN(C)C	inactive
CNC(=O)c1ccc(N2C(=S)N(c3cnc(C#N)c(C(F)(F)F)c3)C(=O)C23CCC3)cc1F	inactive
c1cc(-c2cnn3cc(-c4ccc(OCCN5CCCCC5)cc4)cnc23)ccn1	inactive
CCC[C@H](NC(=O)C(C#N)=Cc1cccc(Br)n1)c1ccccc1	inactive
c1nc2nc(Nc3ccc(N4CCOCC4)cc3)nc(NC3CCCCC3)c2[nH]1	inactive
CC(C)Nc1cc(C(F)(F)F)cc2nc(NC(=O)c3cccnc3)nn12	inactive
C[C@]1(CO)CN(c2cc(C(=O)Nc3ccc4c(c3)-c3c(c(C(N)=O)nn3-c3ccc(F)cc3)CC4)c(Cl)cn2)C[C@@]1(C)CO	inactive
CN1CCC(CNc2ccc3ncc(-c4cccc(OC(F)(F)F)c4)n3n2)CC1	inactive
